Data published in PubChem BioAssay (EPA / NIEHS).
Inconclusive results are not listed. More than one record can exist for a structure, and the calls need not agree. Calls of active or inactive are those of the source. The calls were made as follows, unless noted: active = hit-call score of the fitted dose curve at least 0.9, where 1 is the maximum; inactive = score below 0.9.

Tests used:
[1] = target: Nuclear respiratory factor 1 (Homo sapiens) (UniProt Q16656); assay: ATG_NRF1_CIS: Attagene CIS-FACTORIAL HepG2 Assay for human Nuclear Respiratory Factor 1 (NRF1) Orphan Gene (AID 2282987); details: HepG2 NRF1 cis-element reporter, Attagene multiplex; actives raise or lower the signal
Sequence of Nuclear respiratory factor 1 (Homo sapiens) (Q16656 whole entry, looked up, the tested form may be a part): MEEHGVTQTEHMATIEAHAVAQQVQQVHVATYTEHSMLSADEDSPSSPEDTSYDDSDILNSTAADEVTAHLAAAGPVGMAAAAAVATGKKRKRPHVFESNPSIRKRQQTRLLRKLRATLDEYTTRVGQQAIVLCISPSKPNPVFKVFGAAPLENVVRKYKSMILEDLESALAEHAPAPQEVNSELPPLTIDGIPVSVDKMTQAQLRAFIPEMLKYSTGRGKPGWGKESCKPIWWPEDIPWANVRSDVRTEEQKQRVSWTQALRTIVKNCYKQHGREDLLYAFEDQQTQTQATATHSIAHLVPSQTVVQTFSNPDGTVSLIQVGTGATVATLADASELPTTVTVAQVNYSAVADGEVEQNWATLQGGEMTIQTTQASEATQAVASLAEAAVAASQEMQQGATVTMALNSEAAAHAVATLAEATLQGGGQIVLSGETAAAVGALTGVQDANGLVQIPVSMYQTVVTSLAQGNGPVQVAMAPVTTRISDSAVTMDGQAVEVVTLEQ
How it was run: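 Cells (HepG2, transient MRTU transfection) are exposed to compound for 24 h, then RNA isolated and reporter mRNA amplified and fluorescently labelled. Fragments are separated by capillary electrophoresis; signal change is fitted bidirectionally relative to DMSO.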

[2] = ATG_NFI_CIS: Attagene CIS-FACTORIAL HepG2 Assay for human Nuclear Factor I (NFI) (AID 2282989); details: HepG2 cis-regulatory reporter, NFI response element transcription; actives raise or lower the signal
How it was run: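 Transient MRTU transfection of HepG2 → 24 h chemical dosing → total RNA, oligo(dT) RT → PCR, 6-FAM primer extension, HpaI cut → capillary electrophoresis. Endpoint fitted bidirectionally relative to DMSO.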

[3] = target: Myc proto-oncogene protein (Homo sapiens) (UniProt P01106); assay: ATG_Myc_CIS: Attagene CIS-FACTORIAL HepG2 Assay for human Myelocytomatosis (Myc) Proto-Oncogene Transcription Factor (AID 2282990); details: HepG2, Attagene cis-reporter transcription factor activity; actives raise or lower the signal
Sequence of Myc proto-oncogene protein (Homo sapiens) (P01106 whole entry, looked up): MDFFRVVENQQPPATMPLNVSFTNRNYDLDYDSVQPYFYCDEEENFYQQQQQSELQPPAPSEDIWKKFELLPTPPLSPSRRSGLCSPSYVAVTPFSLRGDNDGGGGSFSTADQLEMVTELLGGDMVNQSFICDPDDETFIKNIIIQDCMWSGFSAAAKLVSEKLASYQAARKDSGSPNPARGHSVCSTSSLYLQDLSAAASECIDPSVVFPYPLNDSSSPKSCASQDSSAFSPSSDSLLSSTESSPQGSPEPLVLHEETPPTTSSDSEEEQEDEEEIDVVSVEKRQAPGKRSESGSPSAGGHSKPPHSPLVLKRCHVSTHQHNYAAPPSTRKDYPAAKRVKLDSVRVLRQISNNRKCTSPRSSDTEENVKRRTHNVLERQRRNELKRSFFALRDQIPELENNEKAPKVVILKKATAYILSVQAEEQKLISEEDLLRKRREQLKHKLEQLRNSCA
How it was run: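 HepG2, transient MRTU transfection (cis promoters, endogenous TFs); 24 h dosing; TriZol RNA → oligo(dT) RT → PCR → 6-FAM primer extension → HpaI cut → CE. Bidirectional fit vs DMSO.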

[4] = ATG_NF_kB_CIS: Attagene CIS-FACTORIAL HepG2 Assay for human Nuclear Factor Kappa B (NF-kB) (AID 2282991); details: HepG2 Attagene cis-factorial NF-kB reporter mRNA; actives raise or lower the signal
How it was run: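 Measures mRNA induction of an NF-kB-responsive cis-element reporter in HepG2 cells transfected with multiple reporter units, sampled 24 h post-dosing; quantified by fluorescence after RT-PCR and capillary electrophoresis, fitted for activation or inhibition against DMSO.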

[5] = ATG_Oct_MLP_CIS: Attagene CIS-FACTORIAL HepG2 Assay for human Octamer-Binding Transcription Factor (Oct) (AID 2282993); details: HepG2 Attagene cis-factorial Oct reporter, mRNA; actives raise or lower the signal
How it was run: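 Transient MRTU transfection of HepG2 → 24 h compound treatment → RNA isolation, reverse transcription, PCR → 6-FAM primer extension, HpaI digest → capillary electrophoresis. Activity fitted both directions against DMSO.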

[6] = target: Cellular tumor antigen p53 (Homo sapiens) (UniProt P04637); assay: ATG_p53_CIS: Attagene CIS-FACTORIAL HepG2 Assay for human p53 Transcription Factor (AID 2282994); details: HepG2 p53 cis-element reporter, Attagene mRNA; actives raise or lower the signal
Sequence of Cellular tumor antigen p53 (Homo sapiens) (P04637 whole entry, looked up, the tested form may be a part): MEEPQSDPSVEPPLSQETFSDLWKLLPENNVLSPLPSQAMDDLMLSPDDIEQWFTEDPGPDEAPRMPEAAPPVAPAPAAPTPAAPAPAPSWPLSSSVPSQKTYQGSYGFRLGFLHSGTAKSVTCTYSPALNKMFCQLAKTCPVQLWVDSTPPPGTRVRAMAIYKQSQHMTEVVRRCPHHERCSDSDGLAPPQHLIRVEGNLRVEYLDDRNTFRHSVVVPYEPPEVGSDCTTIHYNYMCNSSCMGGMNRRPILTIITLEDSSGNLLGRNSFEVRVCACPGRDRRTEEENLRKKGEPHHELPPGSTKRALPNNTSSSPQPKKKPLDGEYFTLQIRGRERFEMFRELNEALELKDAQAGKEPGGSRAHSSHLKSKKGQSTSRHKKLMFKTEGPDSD
How it was run: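 In HepG2 cells, reporter transcription units under cis-regulatory promoters were transiently introduced. Following 24 h treatment, RNA was processed to labelled, digested cDNA fragments read by capillary electrophoresis; fitting was bidirectional versus DMSO.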

[7] = BSK_3C_TissueFactor: BioMAP Diversity Plus: 3C Assay for Tissue Factor Biomarker Activity (AID 2282997); details: BioMAP 3C HUVEC, tissue factor biomarker readout; actives raise or lower the signal
How it was run: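 HUVEC, 3C system, 24 h post-dose; Tissue Factor by ELISA; bidirectional fit vs DMSO baseline.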

[8] = BSK_3C_uPAR: BioMAP Diversity Plus: 3C Assay for Urokinase-type plasminogen activator receptor (uPAR) Biomarker Activity (AID 2282998); details: BioMAP 3C HUVEC, uPAR biomarker ELISA; actives raise or lower the signal
How it was run: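 ELISA readout of uPAR on human vascular endothelium (umbilical vein primary cells), taken 24 h after chemical dosing. Increases and decreases are both fitted relative to DMSO vehicle.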

[9] = BSK_3C_VCAM1: BioMAP Diversity Plus: 3C Assay for Vascular cell adhesion molecule 1 (VCAM1) Biomarker Activity (AID 2282999); details: BioMAP 3C HUVEC, VCAM1 ELISA, cytokine-stimulated; actives raise or lower the signal
How it was run: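 Activity fitted in both directions relative to DMSO, with ELISA measurement of the surface marker on primary HUVEC (3C) at 24 h post-treatment; parallel SRB staining (0.1% SRB, TCA-fixed, 560 nm) flagged overt cytotoxicity.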

[10] = BSK_4H_Eotaxin3: BioMAP Diversity Plus: 4H Assay for Eotaxin 3 Biomarker Activity (AID 2283000); details: primary human endothelial cells (HUVEC); actives raise or lower the signal
How it was run: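 Readout is Eotaxin-3 (CCL26) level by ELISA in primary human umbilical vein endothelial cells harvested 24 h after chemical exposure; activity fitted in both directions against DMSO control.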

[11] = target: human Peroxisome Proliferator-activated Receptor alpha (PPARa), PPARA (gene 5465) (UniProt Q07869); assay: ATG_PPARa_TRANS: Attagene TRANS-FACTORIAL HepG2 Assay for human Peroxisome Proliferator-activated Receptor alpha (PPARa) (AID 2283001; active = hit-call score of the fitted dose curve at least 0.9, where 1 is the maximum)
Sequence of human Peroxisome Proliferator-activated Receptor alpha (PPARa), PPARA (gene 5465) (Q07869 whole entry, looked up, the tested form may be a part): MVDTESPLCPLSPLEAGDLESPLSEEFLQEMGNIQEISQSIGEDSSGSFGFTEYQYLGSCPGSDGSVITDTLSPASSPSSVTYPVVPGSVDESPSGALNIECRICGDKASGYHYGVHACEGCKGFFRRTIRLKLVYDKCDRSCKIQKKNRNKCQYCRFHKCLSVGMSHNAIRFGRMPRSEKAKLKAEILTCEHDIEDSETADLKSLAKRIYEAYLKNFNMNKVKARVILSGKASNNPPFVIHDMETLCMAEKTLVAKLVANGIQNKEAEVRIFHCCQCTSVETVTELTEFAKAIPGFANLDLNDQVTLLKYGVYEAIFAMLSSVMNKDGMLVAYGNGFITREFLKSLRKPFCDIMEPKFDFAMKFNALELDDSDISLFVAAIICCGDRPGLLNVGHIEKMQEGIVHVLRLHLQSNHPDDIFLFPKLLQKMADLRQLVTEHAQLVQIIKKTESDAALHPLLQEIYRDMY
How it was run: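 Transfected HepG2 cells treated with test chemical for 24 h. RNA isolated, reverse-transcribed with oligo(dT), PCR-amplified, FAM-labelled and HpaI-digested. Fragments sized by capillary electrophoresis; gain-of-signal fit relative to DMSO.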

[12] = target: human Peroxisome Proliferator-activated Receptor delta (PPARd), PPARD (gene 5467) (UniProt Q03181); assay: ATG_PPARd_TRANS: Attagene TRANS-FACTORIAL HepG2 Assay for human Peroxisome Proliferator-activated Receptor delta (PPARd) (AID 2283002; active = hit-call score of the fitted dose curve at least 0.9, where 1 is the maximum)
Sequence of human Peroxisome Proliferator-activated Receptor delta (PPARd), PPARD (gene 5467) (Q03181 whole entry, looked up, the tested form may be a part): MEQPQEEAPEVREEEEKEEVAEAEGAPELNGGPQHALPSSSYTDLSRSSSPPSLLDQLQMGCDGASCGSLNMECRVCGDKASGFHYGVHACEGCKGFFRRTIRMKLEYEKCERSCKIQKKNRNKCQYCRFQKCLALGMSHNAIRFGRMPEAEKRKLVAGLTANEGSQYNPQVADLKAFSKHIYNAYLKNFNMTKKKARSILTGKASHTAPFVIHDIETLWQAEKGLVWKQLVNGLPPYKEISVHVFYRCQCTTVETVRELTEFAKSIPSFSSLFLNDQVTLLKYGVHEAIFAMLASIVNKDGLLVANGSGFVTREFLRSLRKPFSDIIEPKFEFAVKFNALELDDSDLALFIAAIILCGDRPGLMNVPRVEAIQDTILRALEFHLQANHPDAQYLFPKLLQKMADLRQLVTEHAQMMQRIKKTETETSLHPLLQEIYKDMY
How it was run: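 Transient HepG2 transfection (multiple GAL4-UAS RTUs, chimeric receptor-Gal4); 24 h dosing; total RNA → oligo(dT) RT → PCR → 6-FAM primer extension → HpaI cut → CE. Positive direction vs DMSO.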

[13] = read-out: Intercellular Adhesion Molecule 1 (ICAM1), ICAM1 (gene 3383); assay: BSK_3C_ICAM1: BioMAP Diversity Plus: 3C Assay for Intercellular Adhesion Molecule 1 (ICAM1) Biomarker Activity (AID 2283003); details: primary human endothelial cells (HUVEC); actives raise or lower the signal
How it was run: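 ELISA read-out of ICAM-1; HUVEC (primary human), 3C system, 24 h post-dosing; bidirectional fit vs DMSO baseline.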

[14] = target: human Retinoic Acid Receptor beta (RARb), RARB (gene 5915) (UniProt P10826); assay: ATG_RARb_TRANS: Attagene TRANS-FACTORIAL HepG2 Assay for human Retinoic Acid Receptor beta (AID 2283004; active = hit-call score of the fitted dose curve at least 0.9, where 1 is the maximum)
Sequence of human Retinoic Acid Receptor beta (RARb), RARB (gene 5915) (P10826 whole entry, looked up, the tested form may be a part): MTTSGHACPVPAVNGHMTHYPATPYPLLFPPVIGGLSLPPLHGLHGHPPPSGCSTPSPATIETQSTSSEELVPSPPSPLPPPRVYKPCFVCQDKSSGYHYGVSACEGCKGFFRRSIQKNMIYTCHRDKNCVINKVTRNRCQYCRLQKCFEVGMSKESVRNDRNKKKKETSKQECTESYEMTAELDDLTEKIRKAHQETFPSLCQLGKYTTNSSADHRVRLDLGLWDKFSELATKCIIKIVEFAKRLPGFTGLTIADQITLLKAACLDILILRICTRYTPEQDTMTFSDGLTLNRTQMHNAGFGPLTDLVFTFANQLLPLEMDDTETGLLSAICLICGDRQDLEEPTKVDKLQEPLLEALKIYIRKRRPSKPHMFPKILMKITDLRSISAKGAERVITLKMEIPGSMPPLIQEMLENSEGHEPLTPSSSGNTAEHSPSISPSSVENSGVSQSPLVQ
How it was run: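 Readout is reporter mRNA induction: RNA reverse-transcribed, PCR-amplified, FAM-labelled, HpaI-cut and resolved by capillary electrophoresis. Transiently transfected HepG2 cells carrying exogenous NR–Gal4 chimeras were dosed for 24 h; activity fitted upward relative to DMSO.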

[15] = target: Retinoic acid receptor alpha (Homo sapiens) (UniProt P10276); assay: ATG_RARa_TRANS: Attagene TRANS-FACTORIAL HepG2 Assay for human Retinoic Acid Receptor alpha (RARa) (AID 2283005; active = hit-call score of the fitted dose curve at least 0.9, where 1 is the maximum)
Sequence of Retinoic acid receptor alpha (Homo sapiens) (P10276 whole entry, looked up, the tested form may be a part): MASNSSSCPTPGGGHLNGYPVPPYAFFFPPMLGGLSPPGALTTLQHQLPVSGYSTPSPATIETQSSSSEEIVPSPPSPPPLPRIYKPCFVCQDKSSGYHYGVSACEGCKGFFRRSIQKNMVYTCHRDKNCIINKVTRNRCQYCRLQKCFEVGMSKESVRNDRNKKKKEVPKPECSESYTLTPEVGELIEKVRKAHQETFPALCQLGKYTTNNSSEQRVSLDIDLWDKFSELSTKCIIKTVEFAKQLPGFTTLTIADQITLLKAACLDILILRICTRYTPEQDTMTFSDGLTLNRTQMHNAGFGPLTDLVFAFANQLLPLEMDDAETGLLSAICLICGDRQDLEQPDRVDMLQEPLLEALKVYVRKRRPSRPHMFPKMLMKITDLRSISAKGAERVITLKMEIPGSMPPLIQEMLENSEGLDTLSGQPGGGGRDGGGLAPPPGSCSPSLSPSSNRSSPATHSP
How it was run: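 Reporter transcripts, measured by RT-PCR with fluorescent labeling and capillary electrophoresis after 24 h dosing, reflect activity of an exogenous human RARa–GAL4 fusion in transiently transfected HepG2. Fitted for increase relative to DMSO.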

[16] = BSK_3C_Proliferation: Cell Proliferation Assessment in the BioMAP Diversity Plus: 3C Assay (AID 2283006); details: primary human endothelial cells (HUVEC);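 as to AC50: potency may reflect either rise or fall in cell number versus DMSO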
How it was run: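 HUVEC, sub-confluent; 48 h chemical exposure; 10% TCA fix, 0.1% SRB stain, A560 total protein. Gain or loss of signal fitted both directions vs DMSO control.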

[17] = target: Peroxisome proliferator-activated receptor gamma (Homo sapiens) (UniProt P37231); assay: ATG_PPARg_TRANS: Attagene TRANS-FACTORIAL HepG2 Assay for human Peroxisome Proliferator-activated Receptor-gamma (PPARg) (AID 2283007; active = hit-call score of the fitted dose curve at least 0.9, where 1 is the maximum)
Sequence of Peroxisome proliferator-activated receptor gamma (Homo sapiens) (P37231 whole entry, looked up, the tested form may be a part): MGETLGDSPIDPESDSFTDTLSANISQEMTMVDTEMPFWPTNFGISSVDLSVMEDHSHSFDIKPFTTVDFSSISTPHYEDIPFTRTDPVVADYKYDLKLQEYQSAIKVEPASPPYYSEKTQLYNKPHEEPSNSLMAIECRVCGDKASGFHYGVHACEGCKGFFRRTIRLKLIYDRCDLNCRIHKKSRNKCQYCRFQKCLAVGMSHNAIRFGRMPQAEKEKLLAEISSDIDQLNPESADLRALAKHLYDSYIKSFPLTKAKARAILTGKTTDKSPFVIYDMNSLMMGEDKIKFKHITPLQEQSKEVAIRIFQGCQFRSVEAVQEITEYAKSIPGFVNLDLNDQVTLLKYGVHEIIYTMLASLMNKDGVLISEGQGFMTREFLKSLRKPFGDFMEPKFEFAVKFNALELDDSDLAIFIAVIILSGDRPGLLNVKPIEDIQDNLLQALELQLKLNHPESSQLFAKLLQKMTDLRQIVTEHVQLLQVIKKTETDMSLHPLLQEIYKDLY
How it was run: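 Gain-of-signal endpoint relative to DMSO, derived from reporter mRNA levels quantified by RT-PCR and capillary electrophoresis. Cells were HepG2 transiently expressing a chimeric NR-Gal4 construct with GAL4-UAS reporters, exposed to chemicals for 24 h.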

[18] = target: Nuclear receptor subfamily 1 group I member 2 (Homo sapiens) (UniProt O75469); assay: ATG_PXR_TRANS: Attagene TRANS-FACTORIAL HepG2 Assay for human Pregnane X Receptor (PXR) (AID 2283008; active = hit-call score of the fitted dose curve at least 0.9, where 1 is the maximum)
Sequence of Nuclear receptor subfamily 1 group I member 2 (Homo sapiens) (O75469 whole entry, looked up, the tested form may be a part): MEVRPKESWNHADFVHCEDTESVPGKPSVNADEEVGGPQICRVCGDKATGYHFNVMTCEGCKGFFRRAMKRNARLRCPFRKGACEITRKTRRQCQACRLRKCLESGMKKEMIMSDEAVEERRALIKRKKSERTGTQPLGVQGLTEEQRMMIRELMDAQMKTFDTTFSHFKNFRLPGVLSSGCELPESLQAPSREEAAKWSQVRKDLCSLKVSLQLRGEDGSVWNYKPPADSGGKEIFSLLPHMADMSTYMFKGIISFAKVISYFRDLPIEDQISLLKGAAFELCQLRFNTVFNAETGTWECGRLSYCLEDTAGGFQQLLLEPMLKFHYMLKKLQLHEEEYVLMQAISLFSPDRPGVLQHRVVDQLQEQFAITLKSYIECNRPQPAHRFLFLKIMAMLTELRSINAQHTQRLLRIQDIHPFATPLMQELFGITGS
How it was run: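 Multiplexed TRANS reporter panel in HepG2; this component tracks PXR-Gal4-driven reporter mRNA after 24 h dosing, measured by RT-PCR with capillary electrophoresis fluorescence, fitted against DMSO.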

[19] = target: human Retinoic Acid Receptor gamma (RARg), RARG (gene 5916) (UniProt P13631); assay: ATG_RARg_TRANS: Attagene TRANS-FACTORIAL HepG2 Assay for human Retinoic Acid Receptor gamma (RARg) (AID 2283009; active = hit-call score of the fitted dose curve at least 0.9, where 1 is the maximum)
Sequence of human Retinoic Acid Receptor gamma (RARg), RARG (gene 5916) (P13631 whole entry, looked up, the tested form may be a part): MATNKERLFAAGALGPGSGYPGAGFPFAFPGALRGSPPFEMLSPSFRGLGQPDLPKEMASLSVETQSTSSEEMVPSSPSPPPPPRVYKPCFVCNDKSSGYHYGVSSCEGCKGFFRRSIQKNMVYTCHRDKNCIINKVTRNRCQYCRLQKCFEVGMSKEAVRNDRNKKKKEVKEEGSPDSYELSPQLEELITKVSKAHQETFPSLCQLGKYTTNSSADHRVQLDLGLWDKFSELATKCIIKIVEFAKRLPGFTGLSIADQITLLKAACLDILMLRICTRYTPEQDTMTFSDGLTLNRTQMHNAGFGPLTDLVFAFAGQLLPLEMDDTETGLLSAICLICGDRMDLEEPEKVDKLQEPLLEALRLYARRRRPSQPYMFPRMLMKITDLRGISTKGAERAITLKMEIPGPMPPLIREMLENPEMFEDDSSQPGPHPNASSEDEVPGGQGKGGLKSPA
How it was run: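 Readout: reporter transcript levels via RT-PCR, 6-FAM primer-extension labelling, HpaI digestion and capillary electrophoresis. Cells: HepG2 carrying transfected RARg-GAL4 chimera plus UAS reporter set. Dosing 24 h; DMSO negative control.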

[20] = ATG_NRF2_ARE_CIS: Attagene CIS-FACTORIAL HepG2 Assay for human Nuclear Factor Erythroid 2 Related Factor 2 (NFR2) response to Antioxidant Response Elements (ARE) (AID 2282992); details: HepG2 Attagene ARE/NRF2 reporter, transcription factor activity; actives raise or lower the signal
How it was run: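 Using transiently transfected HepG2 cells exposed for 24 h, reporter mRNA levels were determined by RT-PCR with fluorescent primer extension and capillary electrophoresis, analysed for gain or loss of signal against DMSO.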

Measured: AC50

O=S(=O)(O)CCC(F)(F)C(F)(F)C(F)(F)C(F)(F)C(F)(F)C(F)(F)F
not listed: [20]
inactive: all other assays above

Cc1nc(-c2ccccn2)ncc1C(=O)Nn1cc(C)c2cc(F)ccc21
active: [8] 20 µM | [17] 7.87 µM | [18] 775 nM
not listed: [6] | [11] | [15] | [19]
inactive: all other assays above

FC(F)(F)COC(OCC(F)(F)F)OCC(F)(F)F
not listed: [11] | [19] | [20]
inactive: all other assays above

CCCCCCOC(=O)CC(CC(=O)OCCCCCC)(OC(=O)CCC)C(=O)OCCCCCC
not listed: [6] | [11] | [12] | [14] | [15] | [19]
inactive: all other assays above

OCc1c[nH]c2ccccc12
active: [1] 27.2 µM | [4] 25.5 µM | [6] 26.8 µM | [7] 0.133 µM | [8] 20 µM | [10] 6.67 µM | [16] 9.76 µM | [17] 7.94 µM [middle of 5 runs] | [18] 1.89 µM [middle of 5 runs]
inactive: [1] | [2] | [3] | [4] | [5] | [6] | [9] | [11] | [12] | [13] | [15] | [19]

OCC(CO)(CO)CO
not listed: [4] | [6] | [14] | [15] | [19] | [20]
inactive: all other assays above

NNC(=O)c1ccncc1
not listed: [3] | [14] | [15] | [19]
inactive: all other assays above

OCCOCCOCCO
not listed: [3] | [11] | [12] | [14] | [15] | [18] | [19]
inactive: all other assays above
